The list is not random: actives were taken first. Their share in the collection is about 1.3%.
IL-2 act: activators of IL-2; 360,000 compounds, 0.065% hits; activation, % (series mostly up to about 46 µM); IL-2 activation reporter assay, cell-based qHTS; stimulated with anti-CD3/CD4/CD28 beads; in transgenic mouse T cells; in the data active = activation above about 50%; inconclusive = mostly about 30% to 49%
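Readout: EGFP and DsRed signals by fluorescent plate cytometry. Unstimulated transgenic mouse T cells received compound 60 min before antibody-bead stimulation, then incubated 18 h at 37 degrees C.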
BCR signal inh: blocks chronic active B-cell receptor signaling; ABC-DLBCL IkBa-CBG/CBR reporter, luminescence ratio, 4 h; Potency, µM (series often up to 46.1 µM), most hits filed as inhibitors; 340,000 compounds, 0.05% hits; active = well fitted inhibition curve with a large enough effect in the signal ratio, with a control signal flat, not every such curve was filed as active; inconclusive = small, poorly fitted or top-dose-only effect, or effect the other way, or a change in a side signal; the % refers to the signal ratio
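Concentration-response series (up to 46 uM) were applied to TMD8 dual-reporter cells for 4 h at 37C with doxycycline. Green/red ratio, after filter-overlap correction, defined %Activity; red signal alone was normalised to basal cells and zero luminescence.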
BRCA1 expr up: activators of BRCA1 expression; MCF7-BRCA1-FFLuc reporter, luminescence, 48 h; response scale: scaled: vehicle 0%, 10 µM genistein 100%; Potency, µM (series often up to 46.1 µM), usual class: activators; 380,000 compounds, 1.1% hits; note: nearly all actives have a fitted effect of over 80% in size
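Luminescence from a BRCA1-driven firefly luciferase in MCF7 cells was the read-out, taken 15 min after substrate addition following 48 h compound exposure at 37 °C. Data were normalized to a 10 microM genistein control and DMSO vehicle.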
PTHR1 ag: activates the human parathyroid hormone receptor PTHR1; Q03431; HEK293 GP2 PTHR1 cells, GloSensor cAMP luminescence, 1 h; Potency, µM (series often up to 115 µM), hits mostly activators; 410,000 compounds, 0.075% hits; AID 743266; note: nearly all actives have a fitted effect of over 55% in size
Target sequence (Q03431 whole entry, looked up): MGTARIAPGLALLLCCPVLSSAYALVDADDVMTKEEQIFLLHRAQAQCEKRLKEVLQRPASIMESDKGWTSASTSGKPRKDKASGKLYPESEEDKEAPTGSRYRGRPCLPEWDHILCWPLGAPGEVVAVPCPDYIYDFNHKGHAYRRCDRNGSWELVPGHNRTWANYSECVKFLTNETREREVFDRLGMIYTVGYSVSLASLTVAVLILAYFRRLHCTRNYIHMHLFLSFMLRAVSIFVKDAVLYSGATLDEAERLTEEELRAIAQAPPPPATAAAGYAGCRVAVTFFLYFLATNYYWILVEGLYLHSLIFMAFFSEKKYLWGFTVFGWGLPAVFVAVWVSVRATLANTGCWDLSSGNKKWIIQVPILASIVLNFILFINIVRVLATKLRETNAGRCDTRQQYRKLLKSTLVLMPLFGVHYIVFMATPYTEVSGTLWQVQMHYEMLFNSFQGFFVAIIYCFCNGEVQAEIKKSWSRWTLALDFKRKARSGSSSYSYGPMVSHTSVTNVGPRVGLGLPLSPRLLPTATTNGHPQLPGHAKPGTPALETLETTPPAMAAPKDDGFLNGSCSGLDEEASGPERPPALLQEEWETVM
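HEK-293-derived GP2 cells expressing PTHR1 and a GloSensor cAMP reporter, 3,000/well, plated overnight, given luciferin plus IBMX (each 0.5 mM as added) for 1 h at 37 °C, then compound for 1 h at 37 °C. Luminescence was read after 15 min at room temperature.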
TCR activator: activators of T cell receptors; primary human leukocytes, anti-CD3, IL-2 HTRF, 48 h; Potency, µM (titrated, usually from 9.22 µM), most hits filed as activators; 330,000 tested, under 10 active
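Human primary leukocytes + a-CD3 beads + cpd, 48 hr; IL-2 in supernatant by HTRF (ex 320nm / em 665nm). No co-stimulatory signal supplied.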
Mito fusion act: blocks mitochondrial division or promotes mitochondrial fusion | S. cerevisiae fusion-defective mutant growth rescue, CellTiterGlo 48 h | 320,000 compounds, 0.23% hits | Potency, µM (highest dose often 46.1 µM), usual class: activators; note: nearly all actives have a fitted effect of over 45% in size
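Luminescent cell viability in 1536-well qHTS format served as the measure of rescued growth in ts fusion-mutant S. cerevisiae cultured on non-fermentable YPEG for 48 hours at 37C.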
Each line names hits and unclear results; the compound was inactive in the other large screens; ! = not active in a repeat. Unless noted, calls come from the whole dose curve; as a rule, active = well fitted curve in the direction sought with a large enough effect; inconclusive = small, poorly fitted or top-dose-only effect, or another doubt; inactive = no such curve, though single readings can be large; an effect the other way counts as inactive or inconclusive.

COc1cc2c3nnc(-c4ccc(F)cc4)c-3cn(Cc3cccc(C)c3)c2cc1OC	IL-2 act 218
O=c1n(Cc2ccccc2Cl)nc2n1-c1ccccc1SC2	BRCA1 expr up 11µM
CC(=O)NCCN=C(C)c1sc2ccccc2c1O	BRCA1 expr up 13µM
O=C(Nc1ccccc1Cl)c1cc2c(-c3ccccc3)nn(-c3ccccc3)c2s1	none (no result: IL-2 act, BCR signal inh, TCR activator, Mito fusion act)
COc1ccc(N2CCN(S(=O)(=O)c3ccc4c(c3)C(C(C)C)C(=O)N4)CC2)cc1 (stereo not drawn)	none (no result: IL-2 act, BCR signal inh, BRCA1 expr up, TCR activator, Mito fusion act)
Cc1ccc(C(=O)Nn2cnc3ccccc3c2=O)cc1C	BCR signal inh inconclusive, BRCA1 expr up 8.9µM
Oc1ccc(COC2CCN(Cc3ccccc3)C2)c2cccnc12 (stereo not drawn)	BCR signal inh inconclusive (no result: IL-2 act, BRCA1 expr up, PTHR1 ag, TCR activator)
O=C1NC(=O)/C(=C\c2ccc(Cl)nc2)S1	BRCA1 expr up inconclusive
O=C(NCc1cccc(Cl)c1)C1CCCN(c2nn3cc(-c4ccc(F)cc4)nc3s2)C1 (stereo not drawn)	none (no result: IL-2 act, BCR signal inh, BRCA1 expr up, TCR activator, Mito fusion act)
N/C(Cc1ccc(Cl)cc1)=N\OC(=O)c1ccccc1	BCR signal inh inconclusive, PTHR1 ag inconclusive
CC(=O)c1ccc(OCc2cc(C(=O)N(C)CCOc3ccc(C)cc3)no2)cc1	BRCA1 expr up 4µM
Cc1cc(C)cc(-n2ccnc2SCC(=O)Nc2nc3ccc(C)cc3s2)c1	none (no result: IL-2 act, BCR signal inh, TCR activator, Mito fusion act)
CC(C)CCC1CC(CSC(=N)N)OC1=O (stereo not drawn)	PTHR1 ag inconclusive (no result: BCR signal inh, TCR activator)
O=c1cc(O)cc(/C=C/c2ccc(O)c(O)c2)o1	Mito fusion act 16µM (no result: IL-2 act, BCR signal inh, BRCA1 expr up, PTHR1 ag, TCR activator)
C#CCN1C(C)=C(C(=O)OC)C(c2cccc([N+](=O)[O-])c2)C(C(=O)OCC)=C1C (stereo not drawn)	Mito fusion act 4.61µM!
CC(C)N(C)c1ncnc2c1ncn2[C@H]1CN(Cc2ccc(Cl)cc2)C[C@@H](CO)O1	none (no result: BCR signal inh, TCR activator, Mito fusion act)
O=C(CSc1cccc[n+]1[O-])Nc1cc([N+](=O)[O-])ccc1Cl	none
O=C1OC(C(=O)Nc2ccccc2)Cc2ccccc21 (stereo not drawn)	BCR signal inh inconclusive
Cc1nn(C)c(=O)n1-c1ccc(Oc2ccccc2)cc1	BCR signal inh inconclusive
N#Cc1c(NC(NC(=O)c2ccco2)C(=O)c2ccccc2)sc2c1CCCC2 (stereo not drawn)	Mito fusion act 13µM (no result: TCR activator)
COCC(=O)Nc1c(C(=O)Nc2ccc3c(c2)OCCO3)oc2ccccc12	BRCA1 expr up inconclusive
Cc1ccc(O/C=C2/Nn3c(nnc3-c3cc(-c4ccccc4)n[nH]3)S2)cc1	none (no result: IL-2 act, BCR signal inh, PTHR1 ag, TCR activator, Mito fusion act)
Cc1nc2c(C(=O)NCCc3ccc(Cl)cc3)cnn2c(C)c1Cc1ccc(F)cc1	none (no result: IL-2 act, BRCA1 expr up, TCR activator, Mito fusion act)
CC(=O)c1cccc(OCc2cc(C(=O)NCCC3=CCCCC3)no2)c1	BRCA1 expr up 3.2µM
CCOCC(=O)Nc1c(C(=O)Nc2ccc3c(c2)OCCO3)oc2ccccc12	BRCA1 expr up 2µM
CCOC(=O)c1cnn2c(C)cc(-c3ccc(F)cc3)nc12	BCR signal inh inconclusive, BRCA1 expr up 2.8µM
Cc1cc2ccccc2c(=O)[nH]1	none
Cc1nc(N)nc(N/N=C/c2ccccc2)n1	BCR signal inh inconclusive
Cc1cc2nccc(-c3ccc(Cl)cc3Cl)n2n1	BCR signal inh inconclusive
O=C(OCc1ccccc1)c1ccc2c(c1)-c1ccccc1C2=O	BCR signal inh inconclusive, BRCA1 expr up 8.91µM
CC(=O)Nc1cc(NC(C)=O)c(N=Nc2ccccc2)cc1C	BRCA1 expr up 3.5µM
Cc1cccc2cc(CN(Cc3nnnn3C3CCCCC3)C3CCCC3)c3nnnn3c12	Mito fusion act 11µM
CC(C)n1c(/C=C/c2ccccc2)nc2ccccc21	BRCA1 expr up 2.2µM
COc1ccc(/C=N\Nc2ccccn2)c(OC)c1	BCR signal inh inconclusive, BRCA1 expr up inconclusive
Cc1ccc(NC(=O)C(=O)NC2CCCCC2)cc1	BCR signal inh inconclusive, BRCA1 expr up 1.3µM
COc1ccc(Cl)cc1NS(=O)(=O)c1cccc(C(=O)NCC2(N(C)C)CCCCC2)c1	BCR signal inh inconclusive
CCOc1ccc(/C=N/N(C)c2ccccc2)cc1OC	BCR signal inh inconclusive, BRCA1 expr up 4.5µM
COc1ccc(OC)c(NCc2cccn2-c2nnc(N3CCC(C)CC3)s2)c1	BCR signal inh inconclusive (no result: IL-2 act, TCR activator, Mito fusion act)
CC12CCC(O)CC1=CCC1C2CCC2(C)C1CCC21CCC(=O)O1 (stereo not drawn)	Mito fusion act 20µM
Cc1ccc(N(CC(=O)N2CCc3ccccc3C2)S(C)(=O)=O)cc1	none (no result: TCR activator)
